A selection: hits, their analogues and other compounds. The true share with any hit is near 1.7%.
Sa RN4220 lethal: S. aureus RN4220 growth inhibition | OD600, 16 h | inhibition, % (no concentration beside the values) | 330,000 tested, 0.33% active; in the data active = inhibition above about 85%;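 also: plate controls were untreated cells for no effect and reference antibiotic for full effect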
PfHsp40 rescue: compounds rescuing yeast from Plasmodium falciparum HSP40 toxicity; 340,000 tested, 0.68% active; AID 504582; growth rescue, % at 12.5 µM; S. cerevisiae expressing PfHsp40, growth rescue, ATP luminescence; in the data active = growth rescue above about 28%, passing the limit was not always enough;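 also: yeast W303a lacking pdr1 and pdr3 grown in galactose medium; growth measured after three days at 30 °C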
ugtP null kill: growth inhibition of S. aureus ugtP deletion strain; 330,000 tested, 0.54% active; S. aureus RN4220 ugtP deletion, OD600 growth, 16 h; growth inhibition, % (test concentration not listed); in the data active = growth inhibition above about 68%;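 also: plate controls were untreated wells for no effect and antibiotic for full effect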
CCHF vOTU inh: CCHFV vOTU protease inhibition. Pep-AMC fluorescence. inhibition, % at 11.5 µM. 370,000 tested, 0.55% active. AID 651958; in the data active = inhibition above about 30%; also: 0% = vehicle wells with enzyme and 100% = no enzyme wells
Vc quorum ag-1: quorum light induction in luxS cqsA deficient V. cholerae | 350,000 tested, 0.16% active | V. cholerae BH1578 lux reporter, luminescence, 6 h | activation, % at 18.7 µM; in the data active = activation mostly above about 9.7%, no sharp cut-off
Mtb hypoxia inh: Mtb hypoxia fluorescent reporter inhibition. 300,000 tested, 0.1% active. M. tuberculosis hypoxia-regulated fluorescent reporter, fluorescence. fluorescence inhibition, % (no concentration beside the values); in the data active = fluorescence inhibition mostly above about 23%, no sharp cut-off; inactive = mostly below about 17%
Vc quorum ag-2: inducers of V. cholerae quorum light production without autoinducers. shares compounds with Vc quorum ag-1. V. cholerae BH1578 lux reporter, luminescence, 6 h. activation, % at 50 µM. 620 tested, under 10 active. AID 602243; call rule not given here
HeLa 24h tox: kills HeLa cells within 24 hours; activity change, negative = cytotoxicity, % at 35 µM; shares compounds with Vc quorum ag-1; HeLa viability, CellTiter-Glo ATP luminescence; 25 tested, under 10 active;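 active = signal drop with fitted half-maximal concentration at or below twice the highest valid dose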
An asterisk follows results filed as active; i = inactive; ? = inconclusive; . = no result given; + = active, no number.

SMILES	Sa RN4220 lethal	PfHsp40 rescue	ugtP null kill	CCHF vOTU inh	Vc quorum ag-1	Mtb hypoxia inh	Vc quorum ag-2	others
COc1ccc(OC(=NS(=O)(=O)c2ccccc2)c2ccccc2)cc1	1	.	0	.	.	-6	.
COc1ccc(N2CCN(C(=O)COc3ccc4ccccc4c3)CC2)cc1	-17	0	-10	6	12	6	0
CCC(C)Cn1c(S(=O)(=O)O)nc2ccccc21 (stereo not given)	-19	0	-8	-14	24	-1	0
CC=C(C)C(=O)Nc1cccc(C2=NOC3(C2)CC(C(N)=O)N(C(=O)c2ccc(Cl)cc2)C3)c1 (stereo not given)	6	.	-6	.	.	6	.
COc1ccccc1C(=O)NC(=S)Nc1cccc2cc(O)ccc12	-4	0	-18	15	i	-6	.
COc1ccc2[nH]c3c(c2c1)CCN1C(=O)N([C@@H](C)C(=O)NCCc2ccc(F)cc2)C(=O)[C@]31C	-2	58*	-1	-1	0	.	.
CC1(c2ccccc2)CC(C)(C)N2C(=O)C(=O)c3cccc1c32 (stereo not given)	.	0	.	6	i	.	.
Cc1cccc(-c2noc(CN(C(=O)C34CC5CC(CC(C5)C3)C4)C(C)C)n2)c1	-4	3	9	9	18*	.	0
O=P(NCc1ccccc1)(OCc1ccccc1)OCc1ccccc1	.	0	.	6	-2	.	.
CCC(C)N=Cc1c(Nc2ccccc2)nc2c(C)cccn2c1=O (stereo not given)	6	5	13	6	0	51*	.
Cc1cc(OC(F)F)ccc1NC(=S)NCCc1ccccc1	0	-1	1	7	12	-9	0
O=C(c1ccccc1)c1ccc2nc(-c3ccc(NC(=O)c4ccccc4Br)cc3)[nH]c2c1	16	0	15	3	i	-5	.
COCCSc1ccccc1C(=O)Nc1nnc(COC)s1	0	-1	-1	1	12	-1	0
Cc1ccc(OCCNC(=O)c2cccc(C)c2)cc1	5	-1	6	3	+	4	601	HeLa 24h tox=6
Nc1cc(=O)[nH]c(SCC=Cc2ccccc2)n1	6	.	0	.	.	8	.
Cc1ccc(N(C(C)C(=O)N2CCCCC2)S(C)(=O)=O)cc1C (stereo not given)	4	-1	2	0	25*	-4	0
Cc1ccccc1C(=O)Nc1ccc(-c2nc3ccc(C(=O)c4ccccc4)cc3[nH]2)cc1	24	3	-7	-22	12	-4	0
CCCCn1nnnc1NCc1ccc(N(CC)CC)cc1	4	-2	6	16	366*	15	i
CCc1cc(C(=O)c2ccccc2OC)c(N)s1	2	0	1	21	12	4	15
O=C(CNC(=O)c1cccc(F)c1)NN=C/C=C/c1ccccc1	-1	.	2	.	.	-9	.
Cc1noc2ncnc(SCc3ccc(C(F)(F)F)cc3)c12	1	?	15	2	0	10	.
C=C1C(O)C(Cc2ccccc2)N(Cc2ccccc2Br)S1(=O)=O (stereo not given)	15	.	10	.	.	14	.
Cc1ccc2cc3c(NC(=O)c4ccco4)nn(C)c3nc2c1	.	0	.	-2	.	.	.	HeLa 24h tox=-1
C#CCCOC(=O)N1C2=NC(C(=O)OC)=C(C(=O)OC)C3N(C)c4ccccc4[C@]23CC1C(=O)OC (stereo not given in full)	4	.	-1	.	.	6	.
COc1ccc(NC(=O)CN(C)C(=O)c2cccc(S(=O)(=O)N3CCN(C)CC3)c2)cc1	2	-1	11	4	9	8	0
SMILES	Sa RN4220 lethal	PfHsp40 rescue	ugtP null kill	CCHF vOTU inh	Vc quorum ag-1	Mtb hypoxia inh	Vc quorum ag-2	others
COc1ccc(Cl)cc1NC(=O)COC(=O)c1cc(C)oc1C	3	1	-8	27	+	17	589
COc1ccc(S(=O)(=O)N2CCOCC2)cc1NC(=O)CSc1nnc(C2CC2)n1C1CC1	7	1	5	-1	41*	-4	1
CCOCCCNC(=O)C(NC(=O)CNC(=O)c1ccccc1)c1ccccc1 (stereo not given)	0	-1	2	-1	28*	9	0
Cc1nc(N=C(N)NC(=O)NC2CCCCC2)nc2ccccc12	1	.	0	.	.	18	.
O=C(Cc1ccc2c(c1)CCCC2)Nc1ccccc1Br	-1	-1	17	27	427*	3	28
O=C(NCCOc1ccc(Cl)cc1)c1ccco1	3	-1	5	1	425*	10	40
